A selection: hits, their analogues and other compounds. The true share with any hit is near 12%.
L3MBTL1 inh: blocks human L3MBTL1 | Q9Y468 | AlphaScreen L3MBTL1–H3K9me1 peptide binding | 230,000 compounds, 0.66% hits | Potency, µM (top dose mostly 57.1 µM), inactives show at the highest dose activity, negative = inhibition, actives largely listed as inhibitors; further: on the % scale 0 is the no-effect control and ±100 the full control effect; nearly all actives have a fitted effect of over 60% in size
Target sequence (Q9Y468 whole entry, looked up): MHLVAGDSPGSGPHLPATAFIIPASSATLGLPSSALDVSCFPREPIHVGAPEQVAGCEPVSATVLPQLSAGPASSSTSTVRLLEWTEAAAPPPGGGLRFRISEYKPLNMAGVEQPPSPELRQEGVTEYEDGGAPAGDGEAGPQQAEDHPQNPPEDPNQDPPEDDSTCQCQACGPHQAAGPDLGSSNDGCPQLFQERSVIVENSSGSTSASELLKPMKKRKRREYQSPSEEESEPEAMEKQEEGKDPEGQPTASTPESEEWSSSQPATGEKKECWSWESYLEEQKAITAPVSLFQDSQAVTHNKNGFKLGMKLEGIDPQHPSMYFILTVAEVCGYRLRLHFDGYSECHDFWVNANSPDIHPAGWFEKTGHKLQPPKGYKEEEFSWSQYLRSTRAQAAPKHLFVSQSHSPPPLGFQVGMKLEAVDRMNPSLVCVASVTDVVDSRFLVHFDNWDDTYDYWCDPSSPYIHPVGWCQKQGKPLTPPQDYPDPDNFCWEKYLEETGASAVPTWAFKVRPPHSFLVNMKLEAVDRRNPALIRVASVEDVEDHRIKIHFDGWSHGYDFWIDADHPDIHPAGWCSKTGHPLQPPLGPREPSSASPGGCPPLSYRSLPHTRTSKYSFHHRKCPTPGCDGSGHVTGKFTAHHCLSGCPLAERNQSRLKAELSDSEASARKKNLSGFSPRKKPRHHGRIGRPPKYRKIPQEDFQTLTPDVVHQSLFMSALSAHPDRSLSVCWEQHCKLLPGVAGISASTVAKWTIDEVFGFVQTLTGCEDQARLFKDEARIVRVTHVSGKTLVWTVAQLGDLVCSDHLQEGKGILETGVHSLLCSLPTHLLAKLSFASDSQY
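L3MBTL1 (50 nM) pre-complexed 30 min with biotinylated H3(1-15)K9me1 peptide (75 nM), then compounds added for 30 min at room temperature; AlphaScreen streptavidin donor/nickel chelate acceptor beads (10 ug/mL final) read after 30 min dark incubation.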
Sfp PPTase inh: inhibitors of Bacillus subtilis Sfp phosphopantetheinyl transferase; Q9F4F7; Biochemical Sfp PPTase activity, qHTS; Potency, µM, inactives show largest response in the series, negative = inhibition, usual class: inhibitors; 310,000 compounds, 3.5% hits; AID 1490;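 further: the enzyme is Sfp with the accession as filed and its product quenches rhodamine fluorescence; 0% = enzyme reaction without inhibitor and -100% = no enzyme wells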
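Buffer: 50 mM Hepes-Na pH 7.6, 10 mM MgCl2, 0.01% Nonidet P-40, 0.01% BSA. Enzyme 15 nM, pre-exposed to compound 15 min; substrates then added and fluorescence change tracked over 30 min.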
JMJD2A Tudor inh: inhibitors of human JMJD2A Tudor domain; O75164; 390,000 compounds, 4.4% hits; Potency, µM (top dose mostly 114 µM), inactives show at the highest dose activity change, negative = inhibition, most hits filed as inhibitors; AlphaScreen JMJD2A-Tudor / H3K4me3 peptide binding; further: on the % scale 0 is the no-effect control and ±100 the full control effect; nearly all actives have a fitted effect of over 50% in size
HP1b binding inh: blocks HP1-beta chromodomain binding to methylated histone tails; P83916; AlphaScreen HP1-beta / biotin-H3K9me3 peptide binding; Potency, µM (highest dose often 114 µM), for inactives: top-dose activity change, negative = inhibition, actives largely listed as inhibitors; 390,000 compounds, 0.56% hits; AID 540317; further: nearly all actives have a fitted effect of over 70% in size
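HP1-beta protein (50 nM final) preincubated 30 min at room temperature with biotinylated H3(1-18)K9me3 peptide (50 nM) in PBS pH 7.4, 0.01% Tween-20, then compound added for 30 min. AlphaScreen streptavidin donor/nickel chelate acceptor beads (10 ug/mL final), 30 min dark, luminescence read.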
G9a block: blocks human histone lysine methyltransferase G9a | Q96KQ7 | 350,000 compounds, 8.8% hits | G9a H3K9 monomethylation, AlphaScreen, 2 h | Potency, µM (titrated, usually from 102 µM), inactives show at the top dose activity, negative = inhibition, most hits filed as inhibitors | AID 504332; further: on the % scale 0 is the no-effect control and ±100 the full control effect; nearly all actives have a fitted effect of over 75% in size
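Enzyme 20 nM + cpd, 15 min RT; add b-H3K9 pep 500 nM / SAM 20 uM; 2 h RT; anti-H3K9me1 Ab 0.5 ug/mL + SA donor / anti-rabbit acceptor beads 20 ug/mL each, 10 min; AlphaScreen read.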
BAZ2B block: inhibitors of human BAZ2B bromodomain | AID 504333 | Q9UIF8 | AlphaScreen BAZ2B-H3K14Ac peptide displacement | Potency, µM (titrated, usually from 114 µM), inactives show at the highest dose activity change, negative = inhibition, hits mostly inhibitors | 360,000 compounds, 4.4% hits; further: on the % scale 0 is the no-effect control and ±100 the full control effect; nearly all actives have a fitted effect of over 60% in size
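Compounds, titrated to a top concentration of 110 uM, were incubated 30 min at room temperature with preformed BAZ2B/acetyl-K14 H3 peptide complex (50 nM each). Proximity signal was measured by AlphaScreen after 20 min with beads.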
Starred values were filed as active, the others as inactive; ? = inconclusive; . = no result shown; [ ] = remark or other dose. The call rests on the fitted dose curve; in most records, active means well fitted curve in the direction sought with a large enough effect; inconclusive means small, poorly fitted or top-dose-only effect, or another doubt; inactive means no such curve, though single readings can be large; an effect the other way counts as inactive or inconclusive. Potency means the concentration at half of the fitted maximal effect.

SMILES	L3MBTL1 inh	Sfp PPTase inh	JMJD2A Tudor inh	HP1b binding inh	G9a block	BAZ2B block
Cc1c(NC(=O)CSc2ccc3c(c2)OCCO3)c(=O)n(-c2ccccc2)n1C	1.4%	20.3%	50.1µM*	?	-23.9%	18.7%
C=CCn1nc([N+](=O)[O-])nc1Sc1cccc2cccnc12	28.2µM*	-27.4%	-11.3%	18.6%	-20.1%	-9.7%
Cc1nc(N2CCCC2)ncc1C(=O)N1CCN(c2ccc(Cl)cc2)CC1	.	.	-16.9%	38.2%	3.7%[59 µM]	79.4µM*
Cc1nc(N2CCN(S(=O)(=O)c3ccccc3)CC2)c2cc(-c3ccccc3)sc2n1	.	17.8%	-11.1%	32.1%	?	-3.5%
Cc1cc(C)nc(NS(=O)(=O)c2ccc(NC(=S)NC(=O)c3ccco3)cc2)n1	6.2%	?	-12.7%	1.6%	50.1µM*	1.3%
COc1cccc(NC(=O)Cn2c(=O)n(CCCCC(=O)NCc3ccc4c(c3)OCO4)c(=O)c3ccccc32)c1	.	.	-2.0%	44.9%	2.1%[59 µM]	3.1%
C/C(=N\OC(=O)c1c(-c2ccccc2Cl)noc1C)c1ccncc1	9.5%	5.01µM*	-10.1%	1.2%	.	-14.9%
COc1ccccc1/C=C/CN1CCN(c2ccccc2)CC1	.	-14.7%	22.4µM*	?	11.2µM*	50.1µM*
CCOc1cc2[nH]c(=S)n(Cc3ccc(C(=O)NCCCN4CCOCC4)cc3)c(=O)c2cc1OCC	.	11.9%	-32.4%	62.7%	25.1µM*	-15.4%
S=C(NCC1CCCO1)N1CCN(c2nc(-c3ccc(Cl)cc3)cs2)CC1 (stereo unspecified)	-21.2%	9.9%	?	?	?	35.5µM*
Cc1c(Cc2ccccc2)c(=O)oc2cc(OCc3nn[nH]n3)ccc12	-2.4%	79.4µM*	10.3%	37.9%	?	7.2%
Cn1ccc2c(OCC(=O)Nc3cc(C(F)(F)F)ccc3Cl)cccc2c1=O	.	.	-20.5%	9.2%	7.2%[59 µM]	-15.0%
COCC1=C(C(=O)OC(C)OC(=O)OC(C)C)N2C(=O)[C@@H](NC(=O)/C(=N\OC)c3csc(N)n3)[C@H]2SC1 (stereo partly specified)	.	.	-23.0%	21.9%	.	.
COc1ccc(NC(=O)CSc2nnnn2-c2ccccc2F)cc1	5.6%	19.5%	-11.5%	19.6%	?	-8.5%
CCN(CC)c1ccc(/C=N/n2c(-c3ccccc3Br)n[nH]c2=S)cc1	.	?	?	?	2.82µM*	?
Cn1c(=O)c2cc(S(=O)(=O)NC(C(=O)Nc3cccc(F)c3)c3ccccc3)ccc2n(C)c1=O (stereo unspecified)	.	9.3%	-13.1%	44.3%	17.8µM*	-13.9%
Cc1ccc(/C=C/C(=O)c2ccccc(=O)c2O)cc1C	-14.0%	?	79.4µM*	?	28.2µM*	70.8µM*
COc1ccc(S(=O)(=O)Nc2cccc(-c3ccc(N4CCC(C)CC4)nn3)c2)cc1OC	.	.	-17.6%	10.4%[57 µM]	-7.1%[59 µM]	-17.8%
Cc1nn2c(C)c(C(=O)NC(C)c3ccccc3)cnc2c1-c1ccc(F)cc1 (stereo unspecified)	.	.	-11.7%	3.4%	12.8%[59 µM]	-0.7%
CCOC(=O)c1c(S(=O)(=O)Nc2ccc(F)cc2Cl)c(C)n(C)c1C	.	16.1%	-31.7%	3.0%	?	-30.0%
CC1(C)C(=O)Nc2ccccc2N1C(=O)COC(=O)c1cccc(O)c1	?	.	?	6.1%	.	.
Cc1cccc(/N=C/c2c(C)[nH]n(-c3ccccc3)c2=O)n1	-3.9%	11.9%	-2.9%[11.4 µM]	41.6%	?	?
COc1cccc(CN(Cc2cccnc2)S(=O)(=O)c2ccc(-n3cnnn3)c(C)c2)c1OC	-3.1%	-9.6%	?	20.5%	25.1µM*	?
CCOC(=O)c1cc(S(=O)(=O)N2CCN(c3ccccc3OC)CC2)[nH]n1	.	.	-22.7%	11.2%[57 µM]	28.2µM*	-9.6%
COc1cc(OC)c(OC)cc1CN1CCC(O)CC1	3.7%	-10.2%	17.8µM*	?	?	?
SMILES	L3MBTL1 inh	Sfp PPTase inh	JMJD2A Tudor inh	HP1b binding inh	G9a block	BAZ2B block
CCc1nnc2c(Nc3cc(OC)c(Cl)cc3OC)nc3ccccc3n12	.	.	-0.3%	50.3%	3.8%[59 µM]	2.0%
COc1ccc(Cl)cc1NC(=O)CSc1nnc2[nH]c(=O)cc(C)n12	.	.	-8.1%	35.7%	0.8%[59 µM]	-13.0%
Cc1ccc(C)c(CSc2nnc(C)n3c2cc2sccc23)c1	.	.	-12.5%	30.6%	-8.4%[59 µM]	-13.8%
N#C/C(=C\c1ccc(O)c(O)c1)C(=O)NCCc1ccccc1	-8.4%	.	?	?	9.47µM*	11.2µM*
Cc1nc2ccccn2c1-c1csc(Nc2cccc(O)c2)n1	0.7%	9.8%	-34.9%	-9.1%	.	-5.2%
COC(=O)Cc1c(C)c2cc3c(c(C)c2oc1=O)OCN(CCc1ccc(OC)cc1)C3	.	.	-5.9%	43.2%	-2.7%[59 µM]	-3.3%
CN(C(=S)Nc1ccc(SC(F)F)cc1)c1ccc(O)cc1	-18.2%	31.6µM*	?	70.8µM*	1.41µM*	?
Cc1ccc(S(=O)(=O)Nc2nc3ccccc3nc2N2CCN(c3ccccc3F)CC2)cc1	.	-16.3%	-28.6%	11.5%	-48.7%[59 µM]	?
O=C(CSc1nnc(-c2ccco2)n1Cc1ccco1)NCc1cccs1	4.7%	10.9%	-14.5%[57.1 µM]	48.3%	-11.9%[59 µM]	-0.2%
CSc1ccc(-c2nc3cccc(C)n3c2Nc2ccc3c(c2)OCO3)cc1	.	.	28.2µM*	?	5.62µM*	.
Cc1cc[n+](CC[n+]2ccc(C)cc2)cc1	4.7%	.	-18.3%	24.8%	14.9%[12.7 µM]	-8.1%
COc1ccc(NC(=O)C2CCN(S(=O)(=O)c3cn(C)cn3)CC2)cc1Cl	.	.	-8.6%	11.2%	11.1%[59 µM]	0.6%
CCCCOC1(c2ccccc2)NC(=S)NN=C1c1ccccc1 (stereo unspecified)	.	6.2%	.	.	44.7µM*	-37.2%
COc1ccc(N2CCN(C(=O)c3ccc4c(c3)N(Cc3ccc(F)cc3)C(=O)c3ccccc3S4=O)CC2)cc1 (stereo unspecified)	.	.	?	6.6%	?	-38.5%
Cc1ccc(NC(=O)c2oc3ccc(S(=O)(=O)N4CCC5(CC4)OCCO5)cc3c2C)c(C)c1	.	.	-1.5%	30.4%	-2.4%[59 µM]	-18.9%
CCOC(=O)CNC(=O)O[C@@H]1C(=O)c2cc(Br)ccc2O[C@H]1c1cccc(OC)c1	.	-12.2%	.	.	.	.
COc1cccc(NC(=O)CN2CCN(CC(=O)Nc3ccc(F)cc3)CC2)c1	.	1.7%	-11.4%	62.7%	35.5µM*	4.3%
COC(=O)C1=C(C)NC(=S)NC1c1ccc(-c2ccccc2C(=O)OC)o1 (stereo unspecified)	-19.1%	?	-28.5%	4.9%	8.91µM*	-38.7%
